Measurements reported in the supplement of paper PMC11060735.
Where a name gives a salt, the structure may show the parent alone. The whole screen tested about 1,800 compounds, of which about 50 (3%) showed activity. For the sample, actives were picked, then their nearest neighbours and some compounds at random.

System: mouse p16Ink4a+/- lung fibroblasts (INKBRITE, bleomycin-injured)
Test: percentage of GFP+ (p16Ink4a+) fibroblasts among all cells in well; higher = less depletion of p16Ink4a+ cells, active = 20 or less
Conditions: 1 µM; 3 days

Compound	percentage of GFP+
CC(C)c1nc(CN(C)C(=O)N[C@@H](CCN2CCOCC2)C(=O)N[C@H](CC[C@H](Cc2ccccc2)NC(=O)OCc2cncs2)Cc2ccccc2)cs1 [Cobicistat]	43.4% (inactive)
CCn1cc(C(=O)O)c(=O)c2cc(F)c(N3CCNC(C)C3)c(F)c21 (centres undefined) [Lomefloxacin]	44% (inactive)
CCCc1cc(C)nc(O)c1CNC(=O)c1cc(-c2ccc(N3CCN(C(C)C)CC3)nc2)cc2c1cnn2C(C)C	39.6% (inactive)
CN1CCN(CCOc2cc(OC3CCOCC3)c3c(Nc4c(Cl)ccc5c4OCO5)ncnc3c2)CC1 [Saracatinib]	46.2% (inactive)
CC[C@@H](C)Nc1cc(C(=O)NC2CC3CCC(C2)N3c2ccc(C(=O)C3CC3)cn2)c(C)cc1C(N)=O (some centres undefined)	5.49% (active)
O=C(Nc1cc(C(F)(F)F)cc(C(F)(F)F)c1)c1cc(Cl)ccc1O	42.4% (inactive)
CCCSc1nc(N[C@@H]2C[C@H]2c2ccc(F)c(F)c2)c2nnn([C@@H]3C[C@H](OCCO)[C@@H](O)[C@H]3O)c2n1 [Ticagrelor]	30.8% (inactive)
CO/C(O)=C1\C(C)=NC(C)=C(C(=O)O[C@@H]2CCCN(Cc3ccccc3)C2)[C@@H]1c1cccc([N+](=O)[O-])c1 [Benidipine]	41.8% (inactive)
CC(C)C[C@H](NC(=O)CNC(=O)c1cc(Cl)ccc1Cl)B(O)O [Ixazomib]	4.65% (active)
COc1cccc2c1C(=O)c1c(O)c3c(c(O)c1C2=O)C[C@@](O)(C(C)=O)C[C@@H]3O[C@H]1C[C@H](N)[C@H](O)[C@H](C)O1 [Daunorubicin]	24.3% (inactive)
OCc1c[nH]c2ccccc12 [Indole-3-carbinol]	47% (inactive)
COc1cc(C(=O)NS(=O)(=O)c2ccccc2C)ccc1Cc1cn(C)c2ccc(NC(=O)OC3CCCC3)cc12 [Zafirlukast]	47.1% (inactive)
NC(=S)N/N=C/c1ncccc1N [Triapine]	17.4% (active)
CCCCCCCCCCCCCCCC(=O)OC1C(SC)OC(C(NC(=O)C2CC(CCC)CN2C)C(C)Cl)C(O)C1O (centres undefined) [Clindamycin palmitate HCl]	45.8% (inactive)
CNC(=O)c1c(F)cccc1Nc1nc(Nc2cc3c(cc2OC)CCN3C(=O)CN(C)C)nc2[nH]ccc12	50.1% (inactive)
Cc1cccc(CC(=O)N2CCc3c2ccc(-c2cn(C)c4ncnc(N)c24)c3F)n1	45% (inactive)
Cc1nc(O)c(C#N)cc1-c1ccncc1 [Milrinone]	37.8% (inactive)
Cc1nn(-c2ccccc2)c(C)c1/C=N/N1CCN(Cc2ccccc2)CC1	48.6% (inactive)
COC1=C2C[C@@H](C)C[C@H](OC)[C@H](O)[C@@H](C)/C=C(\C)[C@H](OC(N)=O)[C@@H](OC)/C=C/C=C(\C)C(=O)/N=C(/C=C1O)C2=O [Geldanamycin]	13.5% (active)
CC(C)(C)c1cc(C(C)(C)C)c(NC(=O)c2cnc3ccccc3c2O)cc1O [Ivacaftor]	38% (inactive)
Cn1c(=O)c(F)c(Nc2ccc(I)cc2F)c2c(=O)n(C[C@@H](O)CO)cnc21	28.4% (inactive)
COc1ccc(-c2ccc3ncc4c(c3c2)n(-c2ccc(N3CCNCC3)c(C(F)(F)F)c2)c(=O)n4C)cn1	10.6% (active)
COC(=O)[C@H](Cc1ccccc1)NC(=O)[C@@H](N)CC(=O)O [Aspartame]	44.2% (inactive)

Compound	percentage of GFP+
C=CC/N=C1\C(=O)C=C2NC(=O)/C(C)=C/C=C\[C@H](OC)[C@@H](OC(N)=O)/C(C)=C/[C@H](C)[C@@H](O)[C@@H](OC)C[C@H](C)CC1=C2O [Tanespimycin]	11.8% (active)
COc1ccc(-c2nc(N3CCOCC3)c3sc(CN(C)c4ncc(C(=O)NO)cn4)cc3n2)cn1 [Fimepinostat]	3.62% (active)
OCCn1cc(-c2cnc3nnn(Cc4ccc5ncccc5c4)c3n2)cn1	41.7% (inactive)
C=CC1=C(C(=O)O)N2C(=O)[C@@H](NC(=O)/C(=N\O)c3csc(N)n3)[C@H]2SC1 [Cefdinir]	49.9% (inactive)
CCOc1nc2cccc(C(=O)OC(C)OC(=O)OC3CCCCC3)c2n1Cc1ccc(-c2ccccc2-c2nn[nH]n2)cc1 (centres undefined) [Candesartan Cilextil]	44.8% (inactive)
COC(=O)C1=C(C)N=C(C)/C(=C(/O)OC)C1c1ccccc1[N+](=O)[O-] (centres undefined) [Nifedipine]	34.3% (inactive)
Oc1ccc(/C=C/c2cc(O)cc(O)c2)cc1 [Resveratrol]	42.8% (inactive)
CC[C@H](C)[C@H]1O[C@]2(CC[C@@H]1C)C[C@@H]1C[C@@H](C/C=C(\C)[C@@H](O[C@H]3C[C@H](OC)[C@@H](O[C@H]4C[C@H](OC)[C@@H](O)[C@H](C)O4)[C@H](C)O3)[C@@H](C)/C=C/C=C3\CO[C@@H]4[C@H](O)C(C)=C[C@@H](C(=O)O1)[C@]34O)O2 [Ivermectin]	37.9% (inactive)
Cn1cc(C2=C(c3cn(CCCSC(=N)N)c4ccccc34)C(=O)NC2=O)c2ccccc21	58.4% (inactive)
Nc1ccn([C@@H]2O[C@H](CO)[C@@H](O)C2(F)F)c(=O)n1 [Gemcitabine]	17.1% (active)
CCCCc1nc2cc(/C=C/C(=O)NO)ccc2n1CCN(CC)CC [Pracinostat]	24.8% (inactive)
Nc1nccc(Oc2ccc(NC(=O)c3cncc(-c4ccc(F)cc4)c3O)cc2F)c1Cl	49.5% (inactive)
CC(C)OC(=O)OCOP(=O)(CO[C@H](C)Cn1cnc2c(N)ncnc21)OCOC(=O)OC(C)C [Tenofovir Disoproxil]	37.9% (inactive)
Cc1cccc(C)c1OCC(C)N (centres undefined) [Mexiletine]	46% (inactive)
Cc1nc(-c2ccc(OCC(C)C)c(C#N)c2)sc1C(=O)O [Febuxostat]	42.1% (inactive)
CC1(C)CCC(C)(C)c2cc(NC(=O)c3ccc(C(=O)O)cc3)ccc21 [Tamibarotene]	28.2% (inactive)
Cc1ccc(C(=O)Nc2ccc(CN3CCN(C)CC3)c(C(F)(F)F)c2)cc1C#Cc1cnc2[nH]ncc2c1 [Olverembatinib]	17.2% (active)
COC(=O)[C@]12CCC(C)(C)C[C@@H]1[C@@H]1C(=O)C=C3[C@]4(C)C=C(C#N)C(=O)C(C)(C)[C@@H]4CC[C@@]3(C)[C@]1(C)CC2 [Bardoxolone Methyl]	5.23% (active)
O=C(/C=C\n1cnc(-c2cc(C(F)(F)F)cc(C(F)(F)F)c2)n1)N1CC(F)(F)C1	24.1% (inactive)
CC(=O)O/N=C1/C(=O)N(Cc2cc(Cl)ccc2Cl)c2ccc(Cl)cc21	51.6% (inactive)
N#CC[C@H](C1CCCC1)n1cc(-c2ncnc3[nH]ccc23)cn1 [Ruxolitinib]	44.6% (inactive)
CC(=O)O[C@H]1C[C@@H]2CC[C@@H]3[C@H](CC[C@@]4(C)[C@H]3C[C@H]([N+]3(C)CCCCC3)[C@@H]4OC(C)=O)[C@@]2(C)C[C@@H]1N1CCCCC1 [Vecuronium]	47% (inactive)
CO/N=C(/C(=O)N[C@@H]1C(=O)N2C(C(=O)O)=C(CSC(=O)c3ccco3)CS[C@H]12)c1csc(N)n1 [Ceftiofur HCl]	39.5% (inactive)

Compound	percentage of GFP+
N#Cc1ccc2[nH]c(O)c(-c3ccc(CN4CCOCC4)cn3)c2c1	40.8% (inactive)
Cc1ccc(NC(=O)c2ccc(CN3CCN(C)CC3)cc2)cc1Nc1nc(-c2cccnc2)cs1 [Masitinib]	30.8% (inactive)
O=C1CCc2cc(OCCCCc3nnnn3C3CCCCC3)ccc2N1 [Cilostazol]	45.1% (inactive)
COc1cc(Nc2nc3ccccc3nc2NS(=O)(=O)c2ccc(NC(=O)c3ccc(C)c(OC)c3)cc2)cc(OC)c1	37.4% (inactive)
CCCCN(Cc1ccc(C(=O)NO)cc1)C(=O)Nc1ccccc1 [Nexturastat A]	47.5% (inactive)
C[C@H](Cn1cnc2c(N)ncnc21)OCP(=O)(O)O [Tenofovir]	36.4% (inactive)
CC(C)C[C@H](NC(=O)[C@H](Cc1ccccc1)NC(=O)c1cnccn1)B(O)O [Bortezomib]	5.29% (active)
CO[C@H]1/C=C\C=C(/C)C(=O)NC2=CC(=O)/C(=N\CCN(C)C)C(=C2O)C[C@@H](C)C[C@H](OC)[C@H](O)[C@@H](C)/C=C(\C)[C@@H]1OC(N)=O [Alvespimycin]	12.4% (active)
COC(=O)c1ccc2c(/C(=N/c3ccc(N(C)C(=O)CN4CCN(C)CC4)cc3)c3ccccc3)c(O)[nH]c2c1 [Nintedanib]	25.4% (inactive)
Cc1cc(C)c(CNC(=O)c2cc(-c3ccc(CN4CCOCC4)cc3)cc3c2cnn3C2CCCC2)c(O)n1	49.7% (inactive)
O=C(/C=C/c1ccccc1)NC(NC(=S)Nc1ccc(Cl)cc1)C(Cl)(Cl)Cl (centres undefined)	58.3% (inactive)
Cc1cc(Nc2cc(CN3CCOCC3)c3nc(C)c(Cc4ccc(Cl)cc4F)n3n2)[nH]n1	43.7% (inactive)
Cn1c(=O)c2c(ncn2CC2OCCO2)n(C)c1=O [Doxofylline]	41% (inactive)
CCCCCCCCCCCC1=C(O)C(O)=CC(=O)C1=O [Embelin]	51.4% (inactive)
COC(=O)[C@H](c1ccccc1Cl)N1CCc2sccc2C1 [Clopidogrel]	36.5% (inactive)
CN(Cc1ccc(C(C)(C)C)cc1)Cc1cccc2ccccc12 [Butenafine]	51.2% (inactive)
CCN1/C(=C/C(C)=O)Sc2ccc(OC)cc21	50.3% (inactive)
Cc1cnc(NC(=O)Nc2cc(Br)c(C)cc2OC[C@@H]2CNCCO2)cn1	28.6% (inactive)
COc1cc(-c2ncn(/C=C\C(=O)OC(C)C)n2)cc(C(F)(F)F)c1	14.1% (active)
Cn1cc(/C=C/C(=O)c2cccc(F)c2)cc1/C=C/C(=O)NO	54% (inactive)
C[C@]12CC[C@@H]3c4ccc(O)cc4CC[C@H]3[C@@H]1C[C@@H](O)[C@@H]2O [Estriol]	49.2% (inactive)
Cc1[nH]c2ccccc2c1CCNC(=O)c1cccs1 [N-[2-(2-methyl-1H-indol-3-yl)ethyl]thiophene-2-carboxamide]	39.3% (inactive)
CC(C)(C)c1cc(/C=C(\C#N)C(N)=S)cc(C(C)(C)C)c1O [Tyrphostin]	50.3% (inactive)
